Laboratory results from PubChem BioAssay AID743373 (National Center for Advancing Translational Sciences (NCATS), 2014).
Records with an inconclusive call do not appear. Activity calls are given as the source filed them. Calls follow the shape of the dose curve; as a rule, active = well fitted inhibition curve with a large enough effect; inconclusive = small, poorly fitted or top-dose-only effect; inactive = flat fitted curve, though single readings scatter.

Target: Galactokinase (Homo sapiens) (UniProt P51570)
Assay: qHTS for Inhibitors of Human Galactokinase (GALK): Confirmation Assay for SAR round 4
Details: recombinant GALK, ADP-Glo luminescence, 1 h
Source text: Inherited deficiency of galactose-1-phosphate uridyltransferase (GALT) can result in a potentially lethal disorder called Classic Galactosemia (OMIM 230400). Several lines of evidence indicate that an elevated level of galactose-1-phosphate (gal-1-p), the product of galactokinase (GALK), is a major, if not sole, pathogenic mechanism in patients with classic galactosemia. Therefore, finding inhibitors of GALK is a potential novel therapy for this inherent metabolic disease and is the long term goal of this project. Active compounds observed in the qHTS GALK assay (AID: 1868) were cherry picked and re-screened for validation. GALK (provided by Kent Lai) was assayed using ATP and D-(+)-Galactose (Sigma-Aldrich cat# G0750) as substrates. Promega ADP-Glo technology was used to detect the ADP product formed after the kinase reaction. […]
Two uL/well of ATP-buffer solution (35 uM ATP, 20mM HEPES pH8.0, 5 mM MgCl2, 60 mM NaCl, 1 mM DTT, 0.01% BSA final concentration) was dispensed into 1536-well, assay plates (Greiner, solid white medium-binding plates) with Aurora Discovery BioRAPTR Flying Reagent Dispenser (FRD; Beckton-Dickenson). […] Luminescence was detected with the ViewLux plate reader (Perkin Elmer, Waltham, MA) using a 1 sec exposure time and 2x binning.

Galactokinase (Homo sapiens), sequence (P51570 whole entry, looked up): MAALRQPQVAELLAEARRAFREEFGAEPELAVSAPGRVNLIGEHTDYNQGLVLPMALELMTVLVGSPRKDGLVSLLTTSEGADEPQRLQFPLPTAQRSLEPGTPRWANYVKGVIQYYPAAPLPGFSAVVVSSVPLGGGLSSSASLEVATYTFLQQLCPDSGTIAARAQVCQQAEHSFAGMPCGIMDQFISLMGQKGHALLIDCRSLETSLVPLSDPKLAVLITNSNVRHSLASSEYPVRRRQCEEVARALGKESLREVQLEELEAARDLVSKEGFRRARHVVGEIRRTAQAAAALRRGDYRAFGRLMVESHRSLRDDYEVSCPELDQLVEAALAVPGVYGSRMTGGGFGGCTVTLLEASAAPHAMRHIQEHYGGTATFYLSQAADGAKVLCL

In the case of Cn1cc(Br)c(C2N=C(Nc3nc4ccccc4o3)NC3=C2C(=O)CCC3)n1 (configuration not stated), the Potency is reported as 4.32 µM (active).

CC1=C(C(=O)Nc2nncs2)C(c2nn(C)cc2Cl)N=C(Nc2nc3ccccc3o2)N1 (configuration not stated) was tested, and the Potency was 6.85 µM (active).
